Screening data: PubChem, National Center for Advancing Translational Sciences (NCATS)
KDM5B inhibitor: Primary screen for KDM5B Histone Demethylases FDH-coupled qHTS. 220,000 compounds, 2.6% hits. KDM5B demethylase, FDH-coupled NADH fluorescence (FDH is formaldehyde dehydrogenase). Potency, µM (top dose mostly 57.7 µM), usual class: inhibitors. AID 1347165, 2019; active means well fitted inhibition curve with a large enough effect; further: 0% is about no effect; nearly all actives have a fitted effect of over 70% in size
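Coupled FDH/NAD⁺ fluorescence readout. KDM5BΔAP 200 nM final; compound titration, 10 min RT preincubation; substrate mix 12.5 µM H3K4me3, 25 µM 2-OG, 50 µM Fe(II), 100 µM ascorbate, 0.25 mM NAD⁺, 0.25 U/mL FDH; ΔRFU over 30 min.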
Active calls of the source: *; i = inactive. This excerpt belongs to a sample that is enriched for hits. Potency means the concentration at half of the fitted maximal effect.

SMILES	KDM5B inhibitor
Cc1noc(-c2cccc(OC3CN(C(=O)c4cnn(C)c4)C3)c2)n1	i
N#Cc1ccccc1NC(=O)c1cc2c(s1)CCCC2	i
CC(=O)Nc1ccc(NC(=O)CSc2nnc3ccc(-c4ccc(F)cc4)nn23)cc1	i
COc1ccc(OC)c(-c2nc3cc4c(cc3cc2CN2CCOCC2)OCO4)c1	i
CN(Cc1nccs1)c1ccc(-c2nc(-c3ccccc3F)no2)cn1	22µM*
O=C(CSc1nnnn1C1CC1)NC(c1ccc(F)cc1)c1cccs1 (centres undefined)	i
CCc1noc(-c2cccn3c(CNC(=O)c4ccc(F)c(F)c4)nnc23)n1	4µM*
O=C(Cn1nnc(-c2cccc(C(F)(F)F)c2)n1)NCc1ccc(F)cc1	i
COc1cccc(Nc2cc(-c3cccs3)nc3c(C)noc23)c1	35µM*
COc1ccc(Cl)cc1C(=O)N1CC(C)CC(C)C1 (centres undefined)	i
COc1ccc(C(=O)N2CCc3nc(N)nc(N4CCCC4)c3CC2)o1	i
Cc1nc(N2CCCC2)c2c(C(=O)N3CCN(c4cccc(C)c4C)CC3)c(C)oc2n1	i
COCCN1Cc2ccc(NCC(C)C)nc2C(C)(C(=O)Nc2ccncc2)C1 (centres undefined)	28µM*
CN(C)C[C@@H]1CN(c2ccncn2)C[C@H]1NC(=O)COc1ccc(F)cc1	i
OC[C@@H]1O[C@H](CN(Cc2cccc(Cl)c2)Cc2cccc(Cl)c2)[C@H](N2CCN(c3ccccn3)CC2)[C@@H]1O	25µM*
CC(C)CNC(=O)c1cc(C2CC2)nc2onc(C3CCCNC3)c12 (centres undefined)	i
COc1ccc(C(=O)Nc2c(N3CCCC3)c3ccccc3oc2=O)cc1OC	i
CCCCNC(=O)c1c(-c2ccccc2)c(-c2ccccc2)nn(C)c1=O	i
O=C1CC(c2noc(-c3nccc4ccccc34)n2)CN1C1CCCCC1 (centres undefined)	22µM*
Cc1cc(C)c(CNC(=O)c2nc(-c3ccnn3C)cc3c2ccn3C(C)C)c(=O)[nH]1	32µM*
CCN1CCCC1CNC(=O)C1CCCC1 (centres undefined)	i
CC(Sc1n[nH]c(-c2ccccc2F)n1)c1nc(C(C)(C)C)no1 (centres undefined)	i
COc1ccc2c(c1)cc(C(=O)Nc1cccc(C)c1)n2C	i
CCc1ccccc1NC(=O)C1CCCN(c2cnc3ccccc3n2)C1 (centres undefined)	i
CC(C)c1cccc(C(C)C)c1NC(=O)N1CCc2c(c3cc(F)ccc3n2C)C1	25µM*
SMILES	KDM5B inhibitor
COC[C@]1(O)CCN(C(=O)C2CCN(CC(N)=O)CC2)CC1(C)C	i
COc1ccc(-c2nc(-c3nnn4c3COC(c3ccccc3Cl)C4)no2)cc1 (centres undefined)	i
COc1ccc(S(=O)(=O)Nc2ccc3c(c2)N(C(=O)c2cccnc2)CC3)c(OC)c1	i
CCN1CC(C(=O)N2CCN(Cc3cc(OC)ccc3OC)CC2)CC1=O (centres undefined)	i
O=C(CCc1cccnc1)NC(C1CC1)C1CC1	i
CC(C)NC(=O)c1nccnc1C(=O)O	i
Cc1ccc(-c2n[nH]c(-c3ccccn3)n2)cc1	i
Cc1ccc(-c2nc(C3CC(=O)N(c4ccc(F)cc4)C3)no2)cc1 (centres undefined)	i
NC(=O)CO[C@@H]1CO[C@H]2[C@@H]1OC[C@@H]2NC(=O)Nc1cccc2ccccc12	28µM*
N#Cc1cccc(NC(=O)C2CCN(S(=O)(=O)c3ccc4c(c3)CCCN4C(=O)C3CCC3)CC2)c1	i
CC(NC(=O)c1ccc2ccccc2n1)c1ccc(Cl)cc1 (centres undefined)	i
COCCC(=O)N1CCC(Oc2ccc(C(=O)N(C)Cc3cc(C)no3)cc2)CC1	i
O=C(c1ccc(-c2ccc(N3CCSCC3)nc2)cc1)N1CCOCC1	22µM*
CCOc1ccccc1CNC(=O)c1cc2n(n1)CC(c1ccc3c(c1)OCO3)OC2 (centres undefined)	32µM*
COc1cccc(C(=O)NCc2cn3cccc(C)c3n2)c1	i
COC(=O)c1ccc(COc2ccc3c(=O)c(Oc4ccc(OC)cc4)c(C(F)(F)F)oc3c2)cc1	i
CCCCc1ccc(-n2nnnc2SCC(=O)Nc2cccc(OC)c2)cc1	i
C#CCN(C)CC[C@@H]1CC[C@H](O)[C@@H](C(=O)NCCOC)O1	i
O=[N+]([O-])c1ccc(N=Cc2cccnc2)cc1	i
COc1ccc(Cl)cc1COc1ccc(C#N)cc1OC	i
CCOCCn1cnc(-c2ccccc2)c1-c1cccc(C#N)c1	i
COc1ccc(CC(=O)Nc2nonc2-c2ccc3c(c2)CCCC3)cc1	i
Cc1ccccc1NC(=O)c1cnc2c(c1)N(Cc1ccccc1)CCC2	40µM*
COCc1ccc2c(c1)c(OC(C)(C)C(=O)Nc1ccn(C)n1)nn2Cc1cccc(OC)c1	i
O=C(Nc1ccccc1)O[C@@H]1CO[C@H]2[C@@H]1OC[C@@H]2NC(=S)Nc1ccccc1	i
SMILES	KDM5B inhibitor
Cc1ccccc1CNC(=O)CCC[C@@H]1[C@H]2CCCN3CCC[C@@H](CN1Cc1cccnc1)[C@@H]23	i
Cc1cccc(-c2nc(C#N)c(N3CCN(C(=O)c4ccc(F)cc4)CC3)o2)c1	i
Cc1cnc(C(=O)NCC2Cn3cccc3C(=O)N2C)cn1 (centres undefined)	i
Cc1noc(C)c1[S+](=O)([O-])N1CCC2(CC1)CC(=O)c1ccccc1O2	20µM*
CC(=O)N1N=C(c2ccco2)CC1c1ccc2nccnc2c1 (centres undefined)	i
Cc1ccc(-c2nsc(NC(=O)c3oc4ccccc4c3C)n2)s1	i
CCCOc1c(Cl)cc(C(=O)Nc2ncccc2C)cc1OC	i
N#Cc1cccc(-c2n[nH]c3c2CC(=O)N(Cc2ccccn2)C3)c1	35µM*
CC(C)Cc1nc2nccc(-c3ccncc3)n2n1	28µM*
CC(C)c1nccn1CCCNC(=O)c1ccc(-c2ccc(F)cc2)nc1	i
CN1CCC(NC(=O)C2(C)CCc3cnc(Nc4ccccc4)nc32)CC1 (centres undefined)	i
CN(C)[C@@H]1CN(C(=O)C2CC2)CC[C@]1(O)c1ccccc1	i
O=C(c1ccccc1)N1CCC2(CC1)CC(=O)N(c1ccccc1)c1ccccc1O2	i
Cc1cn2nc(C(=O)N3CCN(c4ccccc4F)CC3)cc2c(N2CCCC2)n1	32µM*
O=C1CCN(Cc2cccnc2)CCCC(C(=O)NCCCN2CCOCC2)CCN1 (centres undefined)	i
CC(=O)c1ccc(NC(=O)N2C[C@@H]3C[C@H](C2)c2ccc(NC(=O)c4cccs4)c(=O)n2C3)cc1	i
O=C(NCC1CCN(c2cc(-c3ccccc3)[nH]n2)CC1)c1ccc2nc[nH]c2c1	i
O=C(Cc1ccsc1)N1CCCN(c2cc(-c3ccc(Cl)cc3)[nH]n2)CC1	i
Cc1ccc(-n2c(=O)c3ccc(C(=O)NCc4ccccc4Cl)cc3n(Cc3cccc(F)c3)c2=O)cc1	i
Cc1cccc2nnc(N3CCN(C(=O)CCc4ccccc4)CC3)n12	25µM*
CCCCCC1=CCC/C1=N/NC(=S)NCCOC	i
O=C(c1ccccn1)N1CCN(Cc2ccc(=O)n(CC3CC3)c2)CC1	16µM*
O=C(CSc1ccc2c(c1)OCCCO2)NC1CCCc2ccccc21 (centres undefined)	i
CN(C)CCNC(=O)c1nc2nc(-c3ccccc3)c(-c3ccccc3F)cc2n1C	i
Cn1cccc1CN1CCCCCNC(=O)[C@@H]2CCC[C@@H]21	i
COc1cccc(-c2cc3c(=O)n(CCNC(=O)c4cc(C)cc(C)c4)ccn3n2)c1	32µM*
O=C(Nc1c(NCc2ccccc2)c2ccccc2oc1=O)c1ccccc1	i
